Structures are written as SMILES. Hit rate of the full screen: of about 350,000 compounds, about 6,000 (1.7%) were called active. Not shown: some 5% with an inconclusive outcome. This is one part of a sample in which actives are shown more often than they occur. Values without a mark were called inactive. No stated cut-off is given here; in the data, active means CPE inhibition above about 20% (passing the limit was not always enough); inconclusive means no clear call, values can overlap the other calls; tested in BHK-21 cells.

The nature of this assay: protection of cells from dengue 2 killing – plate reader, single concentration, primary screen (AID 651640).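 Further: 0% = median of neutral control wells and 100% = median of positive control wells.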 The conditions noted are these: DENV2-infected cells, cytopathic effect rescue, at 9.99 µM, stronger effect = higher value.
In the case of `Nc1ccccc1-c1cn(CC(=O)Nc2ccon2)nn1`, the CPE inhibition was 15.8%.
Consider `C[C@@H]1CCCCO[C@@H](CN(C)Cc2ccc(C(=O)O)cc2)[C@H](C)CN([C@H](C)CO)C(=O)c2cc(NC(=O)Nc3ccc(F)cc3)ccc2O1`, for which the CPE inhibition is 4.69%.
The same measure for `COc1ccc2c3c(n(C)c2c1)[C@@H](CO)N(C(C)=O)CC31CCN(C(=O)C2CC2)CC1`: -6.89%.
The same measure for `COc1ccccc1-c1cn(CC[C@H]2CC[C@@H](NC(=O)CCN3CCCCC3)[C@@H](CO)O2)nn1`: -1.83%.
`COc1ccc(-c2ccc([C@@H]3[C@@H](CO)N4CCCCN(C(=O)NC(C)C)C[C@H]34)cc2)cc1`: the CPE inhibition was 63.6% (active).
`O=C(C1CCCC1)N1CC2(C1)[C@H](c1ccccc1)[C@H](CO)N2CCC(F)(F)F`: the CPE inhibition is -9.33%.
The same measure for `C[C@@H]1CCCCO[C@@H](CN(C)Cc2ccc(C(=O)O)cc2)[C@@H](C)CN([C@@H](C)CO)C(=O)c2cc(NC(=O)Nc3ccc(C(F)(F)F)cc3)ccc2O1`: 21.1% (active); for `COC(=O)C[C@@H]1C[C@H]2c3cc(NC(=O)NC4CCCC4)ccc3O[C@H]2[C@H](CO)O1`: 0.692%; for `COc1ccc2c3c([nH]c2c1)[C@H](CO)N(Cc1cccc(F)c1)CC31CCN(Cc2ccccn2)CC1`: 5.05%.
The same measure for `O=S(=O)(c1ccccc1)N1CC[C@@H]2[C@@H](CO)Nc3ccc(C#Cc4cccc(F)c4)cc3[C@@H]21`: 1.91%; for `C[C@@H]1CN([C@H](C)CO)C(=O)c2cc(NS(=O)(=O)c3cccs3)ccc2O[C@@H](C)CCCCO[C@@H]1CN(C)S(=O)(=O)c1ccc(Cl)cc1`: 22.8% (active).
To `C[C@@H]1CN([C@H](C)CO)C(=O)c2cccc(NC(=O)Nc3cccc4ccccc34)c2O[C@@H]1CN(C)C(=O)Nc1cccc2ccccc12` belongs 4.21%.
As to `C[C@@H]1CN([C@@H](C)CO)C(=O)c2cccc(NC(=O)c3ccc(-c4nccs4)cc3)c2O[C@@H]1CN(C)S(=O)(=O)c1ccccc1`, the CPE inhibition was -5.21%.
Turning to `CC1C(=O)N(Cc2cn(Cc3ccco3)nn2)CCS(=O)(=O)N1Cc1ccc(-c2cccc(CO)c2)cc1` (configuration not stated), the CPE inhibition is -5.64%.
To `O=C1CN(S(=O)(=O)c2ccccc2)C[C@H]2[C@H](c3ccc(C4=CCCC4)cc3)[C@@H](CO)N12` belongs -1.48%; to `CC1(c2ccc(Cl)cc2)NC(=O)N(CC(=O)c2ccc3c(c2)OCO3)C1=O` (configuration not stated), 14.3%.
To `C/C=C/c1ccc([C@@H]2[C@@H](CN(C)C(C)=O)N(C(=O)C3CC3)[C@H]2CO)cc1` belongs 41.4% (active).
The same measure for `C[C@H]1CN([C@@H](C)CO)C(=O)Cc2cc(NC(=O)Nc3ccc(F)cc3)ccc2O[C@H]1CN(C)S(=O)(=O)c1ccccc1`: 1.86%; for `COC(=O)C[C@H]1CC[C@H]2[C@@H](COc3ccc(NC(=O)C4CC4)cc3C(=O)N2C)O1`: -4.57%.
As to `CC(C)(C)OC(=O)C[C@@H]1C/C=C\C[C@H](CC(=O)N[C@@H](CO)Cc2ccccc2)C(=O)N[C@H](Cc2ccccc2)COC1=O`, the CPE inhibition was 21.2% (active).
The same measure for `C[C@@H]1CCCCO[C@@H](CN(C)C(=O)Cc2ccccc2)[C@H](C)CN([C@@H](C)CO)C(=O)c2cc(NC(=O)Nc3ccc4c(c3)OCO4)ccc2O1`: -20.6%; for `C[C@@H]1CN([C@H](C)CO)C(=O)c2cc(C#CCC3CCCC3)cnc2O[C@H]1CN(C)Cc1ccccn1`: 15.8%.
On to `COc1ccc(N2CCN(C(=O)c3cccs3)CC2)cc1`, for which the CPE inhibition is 5.45%.
To `C[C@@H]1CN([C@H](C)CO)C(=O)c2cc(NS(=O)(=O)c3ccc(F)cc3)ccc2O[C@H]1CN(C)Cc1ccncc1` belongs -0.549%; to `COc1cccc(CNC(=O)C[C@H]2CC[C@@H](NC(C)=O)[C@@H](CO)O2)c1`, -0.331%.
The same measure for `CC(C)C[C@H](NC(=O)CC1CCCC1)C(=O)N1CCC[C@H]1C(=O)NCc1ccccc1`: -0.111%; for `COc1ccccc1Cc1c(-c2ccc(F)cc2)nc2ccc(C)cn12`: -9.92%; for `CN(C)CC(=O)N1CC2(C1)[C@H](c1ccccc1)[C@@H](CO)N2C(=O)C1CCCCC1`: -1.45%.
For `C=CCOc1ccccc1CNn1c(C)n[nH]c1=S`, the CPE inhibition was 25.4% (active).
To `O=C(C[C@H]1CC[C@@H]2[C@H](COC[C@H](O)CN2S(=O)(=O)c2ccc(Cl)cc2)O1)N[C@@H]1CCN(Cc2ccccc2)C1` belongs -1.97%; to `COc1cccc(-c2ccc3c(c2)O[C@H](CN(C)C(=O)c2ccccc2F)[C@@H](C)CN([C@@H](C)CO)S3(=O)=O)c1`, -3.52%; to `COc1ccc2c3c([nH]c2c1)[C@H](CO)N(C(=O)CN1CCOCC1)CC31CN(C(C)=O)C1`, 4.54%.
The same measure for `CCOC(=O)c1cccc(NC(=O)CCOc2ccccc2)c1`: -0.064%; for `C[C@@H]1CCCCO[C@@H](CN(C)S(=O)(=O)c2cn(C)cn2)[C@H](C)CN([C@H](C)CO)C(=O)c2cc(NC(=O)NC3CCCCC3)ccc2O1`: 5.41%; for `CCOC(=O)C1=C(C)N(C[C@@H]2CC[C@@H](Cc3ccc(-c4ccccc4)cc3)O2)C(=O)NC1c1ccc([N+](=O)[O-])cc1` (some centres not stated): 49.3% (active).
To `COc1ccc(C2CC(c3cccs3)=NN2C(=O)CSc2nncs2)cc1OC` (configuration not stated) belongs 6.81%.
With `C[C@@H]1CN([C@H](C)CO)C(=O)c2cc(NC(=O)Nc3ccc4c(c3)OCO4)ccc2O[C@@H](C)CCCCO[C@@H]1CN(C)Cc1ccc2c(c1)OCO2`, the CPE inhibition is -24.7%.
Regarding `Cc1cccn2c(CNCC(C)Oc3cccnc3)c(C(=O)N3CCOCC3)nc12` (configuration not stated), the CPE inhibition was 5.69%.
For `CO[C@@H]1CN(C)C(=O)c2ccc(NC(=O)NC(C)C)cc2OC[C@@H](C)N(C(=O)NC(C)C)C[C@H]1C`, the CPE inhibition is 9.11%.
The same measure for `O=C(Cc1cccnc1)N1CC(=O)N2[C@@H](CO)[C@@H](c3ccc(C#CC4CCCCC4)cc3)[C@@H]2C1`: 6.08%.
Turning to `CCCN1C[C@H](C)[C@H](OC)CN(C)C(=O)c2cc(NC(=O)C3CCOCC3)ccc2OC[C@@H]1C`, the CPE inhibition was -12%.
To `CS(=O)(=O)N1[C@H](C#N)[C@H](c2ccc(C#CC3CC3)cc2)[C@H]1CO` belongs 4.72%; to `Cc1ccc(S(=O)(=O)Nc2ccc3c(c2)C(=O)N(C)[C@H]2CC[C@H](CC(=O)O)O[C@H]2CO3)cc1`, 4.91%.
The same measure for `C[C@H](CO)N1C[C@H](C)[C@H](CN(C)S(=O)(=O)c2cccs2)Oc2c(NS(=O)(=O)c3ccc(Cl)cc3)cccc2C1=O`: 24.5% (active); for `CO[C@@H]1CN(C)C(=O)c2ccc(NC(=O)Nc3ccccc3)cc2OC[C@H](C)N(C(=O)CC2CC2)C[C@@H]1C`: -5.7%; for `O=C([C@@H]1[C@@H](CO)[C@@H]2Cn3c(ccc(-c4cncnc4)c3=O)[C@@H]2N1C(=O)C1CCC1)N1CCCCC1`: -0.056%.
To `CCCCNc1c(-c2ccc(OC)c(Sc3ccc(OC)cc3)c2)nc2ccc(Cl)cn12` belongs 30.7% (active).
Take `C[C@@H]1CN([C@H](C)CO)C(=O)Cc2cc(NC(=O)c3ccncc3)ccc2O[C@H]1CN(C)S(=O)(=O)c1cccs1`: the CPE inhibition is 19.1%.
To `C/C=C/c1ccc([C@@H]2[C@H](CO)N(CC3CCOCC3)C23CN(S(=O)(=O)CC)C3)cc1` belongs 73.3% (active).
To `CO[C@@H]1CN(C)C(=O)c2ccc(NS(=O)(=O)c3cccc(C)c3)cc2OC[C@@H](C)NC[C@H]1C` belongs 10.6%; to `COc1ccccc1CNC(=O)C[C@@H]1C[C@@H]2c3cc(NC(=O)C4CCOCC4)ccc3O[C@@H]2[C@@H](CO)O1`, 2.24%; to `CCNc1ccc(C(=O)OCC(=O)N2c3ccccc3NC(=O)C2(C)C)cc1[N+](=O)[O-]`, -0.27%.
As for `COc1ccc(S(=O)(=O)N(C)C[C@@H]2Oc3c(NS(=O)(=O)c4ccccc4)cccc3C(=O)N([C@@H](C)CO)C[C@@H]2C)cc1`, the CPE inhibition was -6.28%.
The same measure for `C[C@@H]1CN([C@@H](C)CO)C(=O)Cc2cc(NC(=O)CCCCCC(=O)Nc3ccccc3N)ccc2O[C@H]1CN(C)C(=O)Nc1ccc(C(F)(F)F)cc1`: 0.365%; for `O=C(NC[C@@H]1N[C@@H](CO)[C@H]1c1ccc(-c2cccnc2)cc1)c1cccc(F)c1`: 41.5% (active); for `CN(C)C(=O)c1cccc(-c2ccc3c(c2)[C@@H]2[C@@H](CCN2Cc2nccs2)[C@@H](CO)N3)c1`: -14%.
To `C[C@@H]1CN([C@@H](C)CO)S(=O)(=O)c2ccc(C#CCC3CCCC3)cc2O[C@@H]1CN(C)C` belongs -3.23%.
The same measure for `C[C@H](O)C#Cc1cnc2c(c1)C(=O)N([C@H](C)CO)C[C@H](C)[C@@H](CN(C)C(=O)Nc1ccc(F)cc1)O2`: 8.69%; for `C[C@@H]1CCCCO[C@@H](CN(C)S(=O)(=O)c2cn(C)cn2)[C@@H](C)CN([C@@H](C)CO)C(=O)c2cc(NC(=O)NC3CCCCC3)ccc2O1`: 7.41%.
As to `Cc1ccc(-c2cc(=O)c3ccc(Cl)cc3[nH]2)cc1`, the CPE inhibition is 0.541%.
Regarding `O=C(C[C@H]1CC[C@@H]2[C@H](COC[C@H](O)CN2S(=O)(=O)c2ccc(F)cc2)O1)NCCN1CCCCC1`, the CPE inhibition is -7.98%.
On to `C[C@@H]1CCCCO[C@@H](CN(C)S(=O)(=O)c2cccs2)[C@@H](C)CN([C@@H](C)CO)C(=O)c2cc(NS(=O)(=O)c3ccc(F)cc3)ccc2O1`, for which the CPE inhibition was -8.5%.
To `C[C@@H]1CCCCO[C@@H](CN(C)C(=O)NC2CCCCC2)[C@@H](C)CN([C@@H](C)CO)C(=O)c2cc(NC(=O)C3CCCCC3)ccc2O1` belongs -1.85%; to `COC(=O)C1=C(C)N(Cc2cccc(C(F)(F)F)c2)C(=NCc2ccccc2)NC1c1ccc(Cl)cc1` (configuration not stated), 27.3% (active); to `COc1ccc(-n2nc3c(c2NC(=O)Cc2cccc(C)c2)CS(=O)C3)cc1` (configuration not stated), 99.5% (active).
To `C[C@@H]1CCCCO[C@@H](CN(C)C(=O)C2CCCCC2)[C@H](C)CN([C@H](C)CO)C(=O)c2cc(NC(=O)CCC(F)(F)F)ccc2O1` belongs 74.2% (active); to `CCCNC(=O)N1[C@H](C#N)[C@@H](c2ccccc2C2=CCCCC2)[C@@H]1CO`, -2.61%.
